Tb PGK inh: inhibitors of T. brucei phosphoglycerate kinase | P07378 | PGK/GAPDH coupled, Kinase-Glo luminescence, 60 min | Potency, µM (doses to about 57.5 µM), for inactives: at the top dose activity change, negative = inhibition, most hits filed as inhibitors | actives 0.043% (n = 380,000); further: nearly all actives have a fitted effect of over 60% in size
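Luminescent ATP detection (Kinase-Glo Plus) follows a 60-minute room-temperature incubation, with wells lacking PGK as controls. Buffer: 100 mM TEA (pH 7.6), 5 mM MgCl2, 0.01% Tween-20. Coupling enzyme GAPDH (100 nM final) supplies unstable 1,3-BPG in-well.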
APE1 inh: blocks human APE1 abasic DNA cleavage. recombinant APE1, TAMRA/BHQ-2 abasic DNA cleavage fluorescence. Potency, µM (series often up to 65.8 µM), without a hit: top-dose activity change, negative = inhibition, most hits filed as inhibitors. actives 0.35% (n = 350,000). AID 2517;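 further: plate controls were vehicle for no effect and reference inhibitor for full effect; nearly all actives have a fitted effect of over 55% in size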
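Endonuclease cleavage of a quenched abasic-site DNA duplex (50 nM) by APE1 (0.75 nM) was tracked by TAMRA dequenching. Compounds were preincubated with enzyme 15 min at room temperature; data normalized to buffer-only and DMSO wells plus NSC13755 control.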
GLS inh: glutaminase GLS (human) inhibition; O94925; GLS enzymatic activity, qHTS titration; Potency, µM (series often up to 45.5 µM), for inactives: at the top dose activity change, negative = inhibition, usual class: inhibitors; actives 0.21% (n = 410,000); AID 624170
Target sequence (O94925 whole entry, looked up): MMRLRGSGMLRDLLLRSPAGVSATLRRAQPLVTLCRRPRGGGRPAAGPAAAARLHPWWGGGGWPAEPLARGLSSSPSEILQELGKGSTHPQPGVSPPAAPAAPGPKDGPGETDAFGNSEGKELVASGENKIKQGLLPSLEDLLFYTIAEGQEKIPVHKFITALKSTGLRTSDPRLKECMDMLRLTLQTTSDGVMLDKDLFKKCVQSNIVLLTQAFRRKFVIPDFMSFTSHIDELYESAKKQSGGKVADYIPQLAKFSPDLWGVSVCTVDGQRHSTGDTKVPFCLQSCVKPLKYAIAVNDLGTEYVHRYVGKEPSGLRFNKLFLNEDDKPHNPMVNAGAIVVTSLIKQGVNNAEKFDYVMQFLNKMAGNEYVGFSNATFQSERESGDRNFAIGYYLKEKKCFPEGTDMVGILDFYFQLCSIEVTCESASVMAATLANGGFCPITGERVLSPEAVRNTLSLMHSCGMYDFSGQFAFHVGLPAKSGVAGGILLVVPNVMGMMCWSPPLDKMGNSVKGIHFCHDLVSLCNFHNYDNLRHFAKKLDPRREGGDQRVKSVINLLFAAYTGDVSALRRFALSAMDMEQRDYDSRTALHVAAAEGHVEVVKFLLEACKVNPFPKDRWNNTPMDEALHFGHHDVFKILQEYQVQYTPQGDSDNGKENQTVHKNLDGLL
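Glutamate formation by hKGA was monitored fluorometrically using coupled glutamate oxidase, HRP and Amplex Red. Substrate was added as 1 mM L-glutamine solution; incubation was 30 min at RT after an initial read.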
FEN1 inh: blocks human flap endonuclease 1; P39748; actives 0.35% (n = 390,000); Potency, µM (titrated, usually from 114 µM), for the others: at the highest dose activity change, negative = inhibition, actives largely listed as inhibitors; Recombinant FEN1 flap cleavage, fluorescence, 15 min; further: nearly all actives have a fitted effect of over 65% in size
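Reaction started by adding substrate (50 nM final) to 10 nM enzyme after 15 min room-temperature compound preincubation. Reads at 0 and 15 min, with data normalized and fitted to a four-parameter Hill equation.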
RECQ1 inh-1: blocks DNA unwinding by human RECQ1; P46063; RECQ1 DNA unwinding, red fluorescence kinetic read; Potency, µM (highest dose often 57.3 µM), without a hit: at the highest dose activity, negative = inhibition, hits mostly inhibitors; actives 0.54% (n = 240,000); AID 2549;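 further: plate controls were vehicle for no effect and no enzyme for full effect; nearly all actives have a fitted effect of over 30% in size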
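RECQ1T1 50 nM; forked duplex (20 bp + 30-nt ss tails) 200 nM, ATP 2 mM final; pH 8.0, 2 mM MgCl2, 2.5 ug/ml poly(dI-dC); 15 min compound preincubation; discontinuous kinetic read over 2 h at RT.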
BLM helicase inh: blocks DNA unwinding by human BLM helicase; P54132; actives 0.2% (n = 350,000); recombinant BLM DNA unwinding, fluorescence dequenching; Potency, µM (doses to about 56.1 µM), for inactives: top-dose activity change, negative = inhibition, actives largely listed as inhibitors;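 further: plate controls were vehicle for no effect and no enzyme for full effect; nearly all actives have a fitted effect of over 35% in size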
RECQ1 inh conf: confirmation of human RECQ1 helicase inhibitors; shares compounds with RECQ1 inh-1; RECQ1 helicase DNA unwinding, fluorescence; Potency, µM (titrated, usually from 229 µM), without a hit: at the top dose activity change, negative = inhibition, most hits filed as inhibitors; actives 28% (n = 610); further: nearly all actives have a fitted effect of over 45% in size
RECQ1 ADP FP: counter-screen for RECQ1 inhibitors: ADP displacement. shares compounds with RECQ1 inh-1. ADP fluorescence polarization displacement counterscreen. Potency, µM (series often up to 228 µM), for inactives: at the highest dose activity change, negative = inhibition, hits mostly inhibitors. actives 27% (n = 530). AID 2711; further: nearly all actives have a fitted effect of over 45% in size
RECQ1 inh-2: blocks human RECQ1 DNA unwinding. Potency, µM (highest dose often 119 µM), for inactives: at the top dose activity, negative = inhibition, hits mostly inhibitors. actives 15% (n = 1,100). AID 504841. shares compounds with RECQ1 inh-1. recombinant RECQ1 DNA unwinding, red fluorescence; further: nearly all actives have a fitted effect of over 50% in size
* marks the source's active call; other numbers are inactive results; i = inactive; ? = inconclusive; . = no result shown; [ ] = another dose, or the depositor's remark. An excerpt weighted towards active compounds, which were near 0.86% of everything screened. The call rests on the fitted dose curve; in most records, active means well fitted curve in the direction sought with a large enough effect; inconclusive means small, poorly fitted or top-dose-only effect, or another doubt; inactive means no such curve, though single readings can be large; an effect the other way counts as inactive or inconclusive. Unless noted, on the % scale 0 is the no-effect control and ±100 the full control effect; potency means the concentration at half of the fitted maximal effect.

SMILES	Tb PGK inh	APE1 inh	GLS inh	FEN1 inh	RECQ1 inh-1	BLM helicase inh	RECQ1 inh-2	others
CN(C)C(=O)CSc1ncnc2scc(-c3ccccc3)c12	-9%	8%	1%	-5%	?	9%	-7%
CCC(=O)N(C)/C=C1\Sc2ccccc2C1=O	i	-1%	15%	-5%	-4%	0%	.
COCC(=O)N(C)C1(c2nnnn2CCOC(=O)Nc2cccc3ccccc23)CCCC1	2%	-9%	-7%	-11%	32µM*	-13%	-9%
CCOC(=O)c1ccc(NC(=O)CSc2nc(C)cc(=O)[nH]2)cc1	-14%	-12%	?	?	?	-20%	?
O=C(CSc1nnc(-c2ccncc2)n1Cc1ccco1)Nc1nc(-c2ccccc2)cs1	5%	-5%	4%	-6%	i	-10%	.	RECQ1 inh conf=-16%;RECQ1 ADP FP=41%
O=C(CN1CCN(c2ccc(O)cc2)CC1)Nc1cc(S(=O)(=O)N2CCCC2)ccc1Cl	-2%	-10%	0%	-1%	13µM*	-15%	-11%	RECQ1 inh conf=6%[114 µM];RECQ1 ADP FP=-4%[91.9 µM]
COc1cccc(/C=N/Nc2nc3ccccc3n3cnnc23)c1O	-1%	1%	11%	?	5µM*	-11%	.	RECQ1 inh conf=-5%[114 µM]
Oc1ccc(Nc2nc(-c3ccc4ccccc4c3)cs2)cc1	.	-1%	.	.	-5%	1%	.
Cc1ccc(NC(=O)Cc2cc(C(=O)O)c3ccccc3n2)c(C)c1	i	0%	14%	-13%	i	0%	.	RECQ1 inh conf=11%;RECQ1 ADP FP=-1%
O=C(COC(=O)CCC(=O)c1ccc(Cl)cc1)NCc1ccco1	?	?	-5%	-3%	?	2%	?
C1=Cc2ccccc2/C1=C(\Cc1ccncc1)Oc1ccncc1	.	.	.	-4%	.	.	.
CS(=O)(=O)N1CCN(/[N+]([O-])=N/Oc2ccc([N+](=O)[O-])cc2[N+](=O)[O-])CC1	.	.	.	4%	.	.	.
Cc1ccccc1Nc1oc(-c2ccccc2)nc1-c1ccccc1F	.	?	.	.	-5%	0%	.
c1ccc2oc(-c3[nH]ncc3CN3CCSCC3)cc2c1	9%	-1%	1%	-17%	?	-1%	2%
O=C(COc1ccc2ccccc2c1)Nc1cccc(C(=O)Nc2ccccc2C(=O)O)c1	-8%	?	6%	-17%	?	-3%	?
O=C(COc1ccccc1[N+](=O)[O-])N/N=C/C=C/c1ccco1	i	0%	0%	14%	-22%	?	.
O=C(C1=NN[C@@H]2C(=O)N(c3cccc(C(F)(F)F)c3)C(=O)[C@H]12)C(c1ccccc1)c1ccccc1	i	-7%	-6%	0%	28µM*	-12%	-20%
CC1=Nc2cc(C(=O)O)ccc2Sc2ccc(Br)cc21	-7%	?	-10%	-2%	0.32µM*	-6%	-8%	RECQ1 inh conf=100µM*;RECQ1 ADP FP=20%[91.9 µM]
Cc1sc2ccccc2[n+]1CC(=O)c1ccc(F)cc1	.	.	.	0%	.	.	.
Nc1ccc(C(=O)OCC(=O)N2c3ccccc3Sc3ccccc32)cc1[N+](=O)[O-]	-13%	-7%	5%	-10%	28µM*	-11%	-10%
Cc1cccc(NC(=O)c2oc3ccc(S(=O)(=O)N4CCCCC4)cc3c2C)c1C	-9%	.	-28%	-12%	.	-4%	.
CCN(CC)C(=O)CC(c1ccccc1)c1ccco1 (stereo unspecified)	18%	12%	-6%	-16%	?	-4%	?
CC1OC(OC2C(Oc3c(-c4ccc(O)cc4)oc4cc(O)cc(O)c4c3=O)OC(COC3O[C@@H](C)[C@H](O)[C@@H](O)C3O)C(O)C2O)C(O)C(O)C1O (stereo partly specified)	2%	14%	18%	-13%	.	.	.
COc1ccc(S(=O)(=O)NCCSCc2ccco2)cc1	-7%	?	4%	1%	?	-16%	-15%
Cc1cc(C(=O)CSc2nnc(-c3cccnc3)n2-c2ccccc2F)c(C)n1CC1CCCO1 (stereo unspecified)	-10%	?	-4%	-7%	35µM*	-7%	-1%
SMILES	Tb PGK inh	APE1 inh	GLS inh	FEN1 inh	RECQ1 inh-1	BLM helicase inh	RECQ1 inh-2	others
COC(=O)c1c(C(=O)OC)c2cccc3cc(-c4ccccc4)c4ccc1c4n32	5%	-6%	-4%	-4%	4µM*	-13%	?
Cc1ccc2c(CC(=O)Nc3ccc(S(=O)(=O)N4CCCCC4)cc3)coc2c1C	-3%	.	0%	0%	.	-11%	.
Cc1cc(C)cc(SCc2noc(C(=O)NCC3CCCO3)c2C(=O)O)c1 (stereo unspecified)	9%	-11%	5%	17%	-8%	-2%	.	RECQ1 inh conf=10%;RECQ1 ADP FP=?
O=S(=O)(c1ccc(-c2nnc(SCc3nnc(-c4ccccc4)o3)o2)cc1)N1CCCC1	i	-3%	-4%	9%	9%	-1%	.	RECQ1 inh conf=8%;RECQ1 ADP FP=6%
CN(C)N=Nc1ccc(/C=C2\C=Cc3ccccc32)cc1	.	.	.	-12%	.	.	.
CC(C)=CCC/C(C)=C/CO/N=C1/C[C@@H](O)[C@@H](O)[C@@H]2[C@@H]3C(=O)N(c4cccc(Oc5ccccc5)c4)C(=O)[C@H]3CC[C@@H]12	.	27%[12.4 µM]	.	.	i[11.5 µM]	1%[12.4 µM]	.
COc1ccc(S(=O)(=O)NCCCCCC(=O)O)cc1C(=O)O	0%	9%	-2%	21%	-9%	-4%	.	RECQ1 inh conf=10%;RECQ1 ADP FP=-7%
COCCOC(=O)c1c(NC(=O)CN2CCc3ccccc32)sc(C(N)=O)c1C	7%	-3%	10%	7%	20µM*	1%	-8%
CC(NC(=O)Nc1ccc(O)cc1)(C(F)(F)F)C(F)(F)F	-1%	-10%	43%	-10%	?	-24%	15%
COc1ccc(OCCOc2ccccc2[N+](=O)[O-])cc1	-13%	-2%	-5%	-18%	-3%	-7%	.
N/C(=N\OC(=O)c1ccccc1)c1ccccn1	?	19%	0%	0%	7%	-3%	.

Bioassay records as filed in PubChem.
